# Measured values published in PubChem BioAssay (NCATS).
# Calls of active or inactive are those of the source. The call rests on the fitted dose curve; in most records, active means well fitted curve in the direction sought with a large enough effect; inconclusive means small, poorly fitted or top-dose-only effect, or effect the other way, or another doubt; inactive means no such curve, though single readings can be large or run the other way.
# Test: qHTS of Nrf2 Activators: LOPAC Validation (AID 624149)
# Details: Nrf2/ARE reporter cell assay; series mostly up to 46.1 µM
# Method in brief: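 ARE reporter activation measured in AREc32 firefly luciferase cells after 24 hr compound exposure; Steady-Glo luminescence.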
row,SMILES,outcome
1,FC(F)(F)c1ccccc1-n1ccnc1,inactive
2,CCCN(CCC)C(=O)C(CCC(=O)O)NC(=O)c1ccccc1 (stereo unspecified),inactive
3,CCCCNC(=O)NS(=O)(=O)c1ccc(C)cc1,inactive
4,COc1ccc2c(c1OC)C(=O)O[C@@H]2[C@H]1c2c(cc3c(c2OC)OCO3)CCN1C,inactive
5,Cc1ccc(S(=O)(=O)NC(=O)NN2CCCCCC2)cc1,inactive
6,CN(C)C/C=C(/c1ccc(Br)cc1)c1cccnc1,inactive
7,CN1CCN(CC(=O)N2c3ccccc3C(=O)Nc3cccnc32)CC1,inactive
8,CN(C)CCOC(=O)COc1ccc(Cl)cc1,inactive
9,COc1ccc(CN(CCN(C)C)c2ccccn2)cc1,inactive
10,CN=C(NC#N)NCCSCc1nc[nH]c1C,inactive
11,CN(C)CCCN1c2ccccc2Sc2ccccc21,inactive
12,CC(=O)Nc1nnc(S(N)(=O)=O)s1,inactive
13,c1ccc2c(c1)CCCC2C1=NCCN1 (stereo unspecified),inactive
14,CCn1ccnc1CC1COc2ccccc2O1 (stereo unspecified),inactive
15,OC(CCN1CCCCC1)(c1ccccc1)C1CCCCC1 (stereo unspecified),inactive
16,CCc1cccc(N(C)C(N)=Nc2cccc3ccccc23)c1,inactive
17,COCCc1ccc(OCC(O)CNC(C)C)cc1 (stereo unspecified),inactive
18,CN1C[C@H](C(=O)N[C@]2(C)O[C@@]3(O)[C@@H]4CCCN4C(=O)[C@H](Cc4ccccc4)N3C2=O)C[C@@H]2c3cccc4[nH]cc(c34)C[C@H]21,inactive

row,SMILES,outcome
1,CN1C(=O)CC[C@H]1c1cccnc1,inactive
2,CCN1CCc2nc(N)oc2CC1,inactive
3,CC(C)NNC(=O)c1ccncc1,inactive
4,CC(=O)[C@]1(O)Cc2c(O)c3c(c(O)c2[C@@H](O[C@H]2C[C@H](N)[C@H](O)[C@H](C)O2)C1)C(=O)c1ccccc1C3=O,inactive
5,CN(C)C(=O)Oc1ccc[n+](C)c1,inactive
6,CC(=O)Oc1cc(C(C)C)c(OCCN(C)C)cc1C,inactive
7,CCO/C([O-])=N/c1c[n+](N2CCOCC2)no1,inactive
8,CN(C(=O)CCCOc1ccc2[nH]c(=O)ccc2c1)C1CCCCC1,inactive
9,CCCCCCCC/C=C\CCCCCCCC(=O)NCc1ccc(O)c(OC)c1,inactive
10,NC(N)=N/N=C/c1c(Cl)cccc1Cl,inactive
11,CCCCCN(CCCCC)C(=O)C(CCC(=O)O)NC(=O)c1ccc(Cl)c(Cl)c1 (stereo unspecified),inactive
12,Fc1ccc(C(c2ccc(F)cc2)N2CCN(C/C=C/c3ccccc3)CC2)cc1,inactive
13,CC[N+](C)(C)c1cccc(O)c1,inactive
14,Cc1scc2c1N(C(=O)CN1CCN(C)CC1)c1ccccc1NC2=O,inactive
15,CCN(CC)CCCN(c1ccccc1)C1Cc2ccccc2C1,inactive
16,COC(=O)[C@H]1[C@H]2C[C@@H]3c4[nH]c5cc(OC)ccc5c4CCN3C[C@H]2C[C@@H](OC(=O)c2cc(OC)c(OC)c(OC)c2)[C@@H]1OC,inactive
17,CCCN(CCC)CCc1cccc2c1CC(=O)N2,inactive
18,CC(C)(Oc1ccc(CCNC(=O)c2ccc(Cl)cc2)cc1)C(=O)O,inactive
